Reference: PubChem BioAssay (NCI)
About 83,000 compounds went through this panel and 20% of them were active in at least one assay; those are over-represented in the sample as a whole.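 Negative percent growth values reflect cell death: -40 means 40% of the cells present at the start died, and -100 means all died.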 A number with no mark means an inactive call. Active and inactive are the calls of the source. Rule for the calls: active = growth percent below 10; inactive = the rest.

Tests used:
Experiment in all cases: NCI-60 one-dose screen, 48 h (100 = growth as untreated, 0 = no growth, -100 = all killed)
Conditions in all cases: 10 µM unless noted
SR leukemia = tested on: SR leukemia
RPMI-8226 leukemia = tested on: RPMI-8226 leukemia
OVCAR-8 ovarian = tested on: OVCAR-8 ovarian
OVCAR-5 ovarian = tested on: OVCAR-5 ovarian
OVCAR-4 ovarian = tested on: OVCAR-4 ovarian
SK-OV-3 ovarian = tested on: SK-OV-3 ovarian
IGROV1 ovarian = tested on: IGROV1 ovarian
OVCAR-3 ovarian = tested on: OVCAR-3 ovarian
HS 578T breast = tested on: HS 578T breast
NCI/ADR-RES ovarian = tested on: NCI/ADR-RES ovarian

Row | SMILES | growth (SR leukemia) | growth (RPMI-8226 leukemia) | growth (OVCAR-8 ovarian) | growth (OVCAR-5 ovarian) | growth (OVCAR-4 ovarian) | growth (SK-OV-3 ovarian) | growth (IGROV1 ovarian) | growth (OVCAR-3 ovarian) | growth (HS 578T breast) | growth (NCI/ADR-RES ovarian)
1 | CCOC(=O)C1=C(N)Oc2c(sc3c(F)cccc23)C1c1ccc(O)cc1 (stereo not given) | 15.3% | 25.2% | 44.1% | 92.4% | 38.4% | 78.9% | 48.9% | 45.3% | 31.9% | 36.6%
2 | O=C(CN1C(=O)NC2NC(=O)NC21)N/N=C/c1ccccc1[N+](=O)[O-] (stereo not given) | 110% | 109% | 104% | 108% | 99.6% | 104% | 107% | 123% | 107% | 105%
3 | C=C1C(=O)O[C@H]2[C@H]1CC/C(COC(=O)/C=C\C(=O)NCc1ccc(Cn3c(=O)sn(CCI)c3=O)cc1)=C\CC[C@@]1(C)O[C@@H]21 | 2.49% (active) | 22.4% | 58.3% | 77.7% | 48.3% | 133% | 3.61% (active) | 10.4% | 89.3% | 98%
4 | COc1cc2c(cc1OCCCN1CCN(CCCOc3cc4c(cc3OC)C(=O)N3CCC[C@H]3C=N4)CC1)C=CC(C)(C)O2 | -58.3% (active) | -8.49% (active) | -56.7% (active) | -80.7% (active) | -71.2% (active) | -83.9% (active) | -89.1% (active) | -75.6% (active) | -77.9% (active) | 32.6%
5 | O=C(CSc1oc(-c2ccccc2)nc1S(=O)(=O)c1ccccc1)Nc1ccc(F)cc1 | 83.8% | 55.7% | 88.7% | 87.5% | 67.4% | 95.8% | 88.9% | 85.7% | 97.9% | 75.3%
6 | OCCn1cc(-c2nc(-c3c[nH]c4ncccc34)cs2)c2ccccc21 | 53.5% | 57.8% | 90.4% | 90.5% | 51.7% | 70.2% | 56.1% | 81.7% | 71.3% | 94.6%
7 | COC(=O)c1nc(-c2ccccc2)oc1S(=O)(=O)Cc1ccccc1 | -11.5% (active) | 84.5% | 90.1% | 102% | 101% | 97.6% | 85.6% | 41.1% | 110% | 97%
8 | COC1/C=C/OC2(C)Oc3c(C)c(O)c4c(O)c(c(/C=N/Nc5ccc([N+](=O)[O-])cc5[N+](=O)[O-])c(O)c4c3C2=O)NC(=O)C(C)=C/C=C/C(C)C(O)C(C)C(O)C(C)C(OC(C)=O)C1C (stereo not given) | 7.02% (active) | 7.67% (active) | 27.3% | 48.3% | 35% | 112% | 28.5% | -42.1% (active) | 20% | 76.7%
9 | COc1ccccc1NC(=O)N=Nc1c(O)[nH]c2ccccc12 | 83.9% | 84.8% | 92.9% | 86.7% | 105% | 97.8% | 82% | 107% | 87.8% | 94.1%
10 | CCCCNCCCCCNc1cc(OC)cc2cccnc12 | 71.1% | 76.9% | 99.3% | 91.4% | 60.1% | 95.2% | 118% | 107% | 99% | 95.9%
11 | CCOC(=O)c1ccc(NC(=O)c2nc(-c3cc(OC)c(OC)c(OC)c3)n(-c3ccc(Cl)cc3)n2)cc1 | 92.7% | 82.1% | 91.5% | 101% | 95.4% | 94.3% | 88.9% | 99.7% | 74.5% | 90.8%
12 | Cn1cc(-c2csc(-c3cn(C(=O)OC(C)(C)C)c4ccc(Br)cc34)n2)c2ccnc(Cl)c21 | 39.2% | 79.4% | 59.8% | 105% | 65.3% | 82.8% | 89.1% | 97.3% | 2.06% (active) | 71.8%
13 | c1cnc2c(-c3nc4ccc5[nH]ncc5c4c4c3CCCC4)c[nH]c2c1 | 5.93% (active) | 34.5% | 23.8% | 37.3% | 27.9% | 51.5% | 18% | 26.4% | 63.4% | 80.6%
14 | COCCOc1cc2ncnc(N3CCN(c4ncc(S(=O)(=O)N5CCCCC5)cn4)CC3)c2cc1OCCOC | 72.9% | 90.2% | 97% | 114% | 105% | 123% | 99.2% | 114% | 114% | 97.6%
15 | CCOC(=O)c1cc(C)n(-c2ccc(C(=O)O)cc2)c1C | 75.5% | 104% | 87.6% | 76.7% | 94.6% | 92.8% | 107% | 115% | 90.8% | 89.6%
16 | Cc1c[n+](Cc2ccc3ccccc3c2)cn1Cc1ccc2ccccc2c1 | -47.2% (active) | -42.4% (active) | 2.04% (active) | 27.1% | -7.39% (active) | 35.3% | -16.3% (active) | -2.44% (active) | 46.8% | 101%
17 | Cn1c(I)c(C#CCO[Si](C)(C)C(C)(C)C)c(=O)[nH]c1=O | -11.3% (active) | 84.8% | 94.8% | 102% | 80% | 105% | 81.4% | 75.4% | 106% | 102%
18 | CCOc1ccc(NC(=O)CSc2oc(-c3ccccc3)nc2S(=O)(=O)c2ccc(C)cc2)cc1 | 41.3% | 71.3% | 40.2% | 101% | 51.1% | 83.3% | 95% | 56.8% | 59.9% | 58.9%
19 | COc1cc(C2CC(c3ccc(Nc4nc(Nc5ccc(Cl)cc5)nc(Nc5ccc(Cl)cc5)n4)cc3)=NN2C(C)=O)cc(OC)c1OC (stereo not given) | 72.7% | 32% | 107% | 92.8% | 97.3% | 126% | 85.7% | 105% | 122% | 92.7%
20 | O=c1[nH]c(Cc2nc3ccccc3s2)nc2cc(Br)ccc12 | 75.4% | 66.7% | 70.8% | 66.5% | 92.4% | 78.8% | 73.9% | 86.4% | 84.2% | 72.8%
21 | C1CN(SSN2CCOCC2)CCO1 | 13.3% [100 µM] | 1.55% [100 µM] (active) | -25.2% [100 µM] (active) | 35.8% [100 µM] | -51.7% [100 µM] (active) | 101% [100 µM] | 54.8% [100 µM] | -82.2% [100 µM] (active) | 41% [100 µM] | 2.69% [100 µM] (active)
22 | C=CCn1c(SCC(=O)Nc2ccc(C(=O)/C=C/c3ccc(Cl)cc3)cc2)nnc1-c1ccc(Br)cc1 | 70.7% | -28.1% (active) | 57.6% | 98% | 57.6% | 138% | 87.2% | 85.5% | 71.9% | 74.7%
23 | CSc1nc2ccccc2cc1/C=C1/C=C(c2ccccc2)NC1=O | 27.4% | 81.9% | 82.5% | 99.5% | 84.7% | 85.1% | 79.4% | 71.7% | 80% | 76.2%
24 | O=S(=O)(Nc1ccc(F)cc1F)c1ccc(-c2cnc(C3CC3)o2)cc1 | 10.9% | 18.1% | 38.4% | 51.8% | 46.8% | 45.6% | 32.6% | 13.4% | 27.4% | 19.4%
25 | Cc1ccc(CNc2ccc3nc(CCC4CCCCC4)[nH]c3c2)cc1 | 12.8% | -24.6% (active) | 56.4% | 57.8% | 11% | 60.3% | 25.6% | 28.6% | 55.7% | 40.4%
26 | N#Cc1ccc(O)c(C2=NCC(c3ccccc3)O2)c1 (stereo not given) | 38% | 33.3% | 19.6% | 84% | 9.62% (active) | 45.3% | 33.1% | 7.61% (active) | 77.2% | 1.45% (active)
27 | COc1ccc2[nH]c(C(=O)N3CCN(C(=O)OCc4ccc5c(Cl)cc(Cl)c(O)c5n4)CC3)cc2c1 | 2.29% (active) | -27.9% (active) | -64.1% (active) | -88.7% (active) | -69.5% (active) | 44.7% | -96.4% (active) | -97.3% (active) | -15.1% (active) | -2.44% (active)
